Source: PubChem BioAssay (National Center for Advancing Translational Sciences (NCATS))
RORg inh: inhibitors of mouse ROR gamma transcriptional activity | AID 2551 | Drosophila S2 Gal4-RORgamma UAS-luciferase reporter, 20 h | Potency, µM (top dose mostly 53.6 µM), for the others: top-dose activity change, negative = inhibition, usual class: inhibitors | P51450 | actives 5.4% (n = 310,000); also: nearly all actives have a fitted effect of over 60% in size
Target sequence (P51450 whole entry, looked up, the tested form may be a part): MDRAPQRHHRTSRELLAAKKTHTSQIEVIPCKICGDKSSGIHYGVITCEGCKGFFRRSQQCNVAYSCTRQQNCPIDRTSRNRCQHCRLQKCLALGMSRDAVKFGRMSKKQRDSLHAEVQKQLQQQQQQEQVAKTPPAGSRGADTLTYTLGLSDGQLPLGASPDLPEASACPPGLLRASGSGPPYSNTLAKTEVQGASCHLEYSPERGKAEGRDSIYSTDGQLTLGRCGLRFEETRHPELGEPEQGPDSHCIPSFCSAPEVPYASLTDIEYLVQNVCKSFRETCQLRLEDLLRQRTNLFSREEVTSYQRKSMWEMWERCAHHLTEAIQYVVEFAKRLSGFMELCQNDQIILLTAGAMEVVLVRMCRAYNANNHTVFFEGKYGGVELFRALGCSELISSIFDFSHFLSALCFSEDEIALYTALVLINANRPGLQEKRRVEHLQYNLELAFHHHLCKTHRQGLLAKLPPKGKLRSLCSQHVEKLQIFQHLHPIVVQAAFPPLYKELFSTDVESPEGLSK
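Read-out: Photinus luciferase luminescence; inhibitors lower reporter signal. Insect Schneider cells with Gal4-ROR gamma fusion under metallothionein promoter, UAS reporter; 700 uM final copper sulfate induction, 20 hr, ambient temperature.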
KinaseGlo FLuc: blocks Kinase-Glo luciferase, a counter-screen artifact; Q27757; Kinase-Glo luciferase, ATP luminescence, 8 min; Potency, µM (doses to about 38.3 µM), for inactives: top-dose activity change, negative = inhibition, actives largely listed as inhibitors; actives 0.28% (n = 200,000); AID 1379; also: nearly all actives have a fitted effect of over 60% in size
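Recombinant Kinase-Glo luciferase, 10 uM ATP (linear range), luciferin; imidazole pH 7.2 / KCl / MgCl2 / Tween / BSA buffer; 8 min RT; luminescence.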
Gal4-VP16 FLuc: counter-screen for ROR gamma inhibitors: Gal4-VP16 reporter | Drosophila S2 Gal4-VP16 UAS-luciferase, luminescence, 20 h | Potency, µM (top dose mostly 53.6 µM), for inactives: at the highest dose activity, negative = inhibition, actives largely listed as inhibitors | actives 3.5% (n = 310,000);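 also: Gal4-VP16 expression switched on by copper sulfate through the metallothionein promoter; nearly all actives have a fitted effect of over 50% in size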
* marks the source's active call; other numbers are inactive results; ? = inconclusive; · = no result shown; [ ] = another dose, or the depositor's remark. Only some compounds are listed: those with a hit (about 6.2% of all), similar ones and a draw of the others. Calls follow the shape of the dose curve; as a rule, active = well fitted curve in the direction sought with a large enough effect; inconclusive = small, poorly fitted or top-dose-only effect, or another doubt; inactive = no such curve, though single readings can be large; an effect the other way counts as inactive or inconclusive. % is scaled to controls: 0 for no effect and ±100 for the full control effect; potency is read from the fitted curve at half-maximal effect.

SMILES	RORg inh	KinaseGlo FLuc	Gal4-VP16 FLuc
Cc1cc(C)c(S(=O)(=O)Nc2cc(SCC(=O)O)c(O)c3ccccc23)cc1C	11.2µM*	-2.3%	?
COc1ccc(-c2c[n+]3c(n2-c2ccc(C)cc2)CCCCC3)cc1	-61.3%	·	11.2µM*
O=C(NN1C(=O)c2cc(Br)ccc2NC1c1ccccc1Cl)c1ccncc1 (stereo not given)	?	-3.7%	-19.4%
Cc1nn(C)c(C)c1CNC(=O)Nc1cccc(Cl)c1C	2.4%	-0.6%	4.3%
CC(NC(=O)/C(C#N)=C/c1ccc([N+](=O)[O-])o1)c1ccccc1 (stereo not given)	5.01µM*	·	2.51µM*
Cc1nnc(NC(=O)CSc2nccn2Cc2ccc(F)cc2)s1	-24.8%	·	-0.7%
CCCCCC(=O)NC(=S)NC1C2CC3CC(C2)CC1C3 (stereo not given)	2.24µM*	·	7.94µM*
O=C(Nc1ccccc1F)Nc1cc(Cl)ccc1-n1cncn1	3.4%	·	-5.5%
CNC(=S)NNC(=O)COc1cccc(C)c1C	1.41µM*	0.3%	7.08µM*
Cc1cccc(Cn2nc(C(C)(C)C)cc2C(=O)N2CCOCC2)c1	19.2%	·	-13.1%
CC(C)CC(NC(=O)CNC(=O)C1O[C@@H]2OC(C)(C)O[C@@H]2[C@H]2OC(C)(C)O[C@@H]12)C(=O)O (stereo not given in full)	-3.1%	·	13.3%
Cc1cc(NC(=O)CSc2nc(-c3cccs3)cc(C(F)(F)F)n2)no1	-37.9%	0.5%	-6.0%
FC(F)(F)c1cccc(Cc2noc(CN3C[C@@H]4CCC[C@H]3C4)n2)c1	10.8%	4.8%	7.9%
Cc1ccccc1NC(=S)NCc1ccc(Cl)cc1	2.82µM*	-0.9%	3.98µM*
Cc1ccc(-c2nnn(CC(=O)N(CC(=O)NC3CCCC3)c3ccccc3F)n2)o1	3.1%	·	13.7%
Cc1ccc(S(=O)(=O)N2CCN(CC(=O)N/N=C/c3ccccc3OCC(=O)O)CC2)cc1	26.6%	·	6.8%
COc1ccc(/C=N/Nc2ncnc3sc(C)c(C)c23)cc1	?	-0.8%	4.47µM*
COC(=O)c1ccc(NN=Nc2ccc(C)cc2)cc1	14.6%	-2.7%	-0.6%
Cc1ccc2nc(SCC(=O)NCc3ccco3)[nH]c2c1	31.7%	17.9%	13.4%
O=[N+]([O-])c1cccc2c1ccc1ncccc12	-0.4%	·	-6.1%
O=C(N/N=C/C=C\c1ccccc1[N+](=O)[O-])c1cccnc1	10µM*	·	?
COc1ccc(N2C(=O)CSC23C(=O)N(CC(=O)NC2CCCC2)c2ccccc23)cc1 (stereo not given)	0.8%	·	-0.2%
CC(=O)Nc1ccc(C(=O)CCl)cc1	4.47µM*	·	?
Cc1ccc2nc(C)c(CN3CCN(c4ccc([N+](=O)[O-])cc4Cl)CC3)n2c1	14.1µM*	·	7.08µM*
COc1cccc(C(=O)N2N=C(c3cccc(OC)c3)CC2(O)C(F)(F)F)c1 (stereo not given)	11.2µM*	-1.3%	-18.2%
SMILES	RORg inh	KinaseGlo FLuc	Gal4-VP16 FLuc
Cc1ccccc1NC(=O)Nc1ccccc1C(=O)NCc1ccccc1	9.2%	0.4%	-14.0%
COc1ccc(C2Oc3cc(OC)cc(OC)c3CC2O)cc1 (stereo not given)	18.8%	3.9%	11.1%
CCN(CC)CC(=O)N1c2ccccc2CCc2ccc(NC(=O)c3cc(OC)c(OC)c(OC)c3)cc21	0.2%	·	3.4%
CN(C(=O)CSc1nc2ccccc2s1)c1c(N)n(Cc2ccccc2)c(=O)[nH]c1=O	2.5%	5.6%	-6.3%
Cc1ccc(C)c(C(=N)c2ccccc2Cc2ccccc2)c1	·	-4.6%[7.66 µM]	·
CCc1c(C)nc2ncnn2c1N1CCC(C(=O)Nc2cccc(C(C)=O)c2)CC1	-9.5%[10 µM]	2.3%	-1.6%
CN(C)S(=O)(=O)c1ccc(C(=O)Nc2nc(-c3cccs3)cs2)cc1	2.9%	3.6%	-19.2%
C=CCn1c(COc2ccc(Cl)cc2)nnc1SCC(=O)Nc1ccc(S(N)(=O)=O)cc1	40.1%	-2.7%	-18.6%
Cc1ccc(C(=O)NC(O)C(Cl)Cl)cc1 (stereo not given)	12.1%	-2.6%	0.2%
COc1cccc(NC(=O)C(NCCc2ccc(S(N)(=O)=O)cc2)c2ccccc2)c1 (stereo not given)	-12.3%	·	-12.8%
Cc1cc(C)n(-c2nc(NCCN(C)C)c3c4c(sc3n2)CCCC4)n1	-16.8%	·	-13.5%
C=CCn1c(COc2ccc(Cl)cc2)nnc1SCC(=O)NCC(=O)OCC	11.2µM*	-5.0%	?
O=C(Cl)c1c(Cl)cccc1Cl	0.2%	·	4.1%
COc1ccc(C(Nc2cc(C)ccn2)c2ccc3ccc(C)nc3c2O)cc1 (stereo not given)	2.51µM*	·	3.55µM*
CC(C)COP(=O)(c1ccc(N(C)C)cc1)C(O)c1ccccc1F (stereo not given)	34.6%	4.0%	-3.9%
O=c1[nH]c2ccc(N/C(=N/S(=O)(=O)c3ccccc3)c3ccccc3)cc2[nH]1	37.5%	1.8%	-5.3%
Cc1cc(C)nc(SCc2ccc(C(=O)N/N=C/c3ccccn3)cc2)n1	7.08µM*	3.3%	14.1µM*
Cc1onc(-c2c(F)cccc2Cl)c1C(=O)NC(=S)NC1CCSC1=O (stereo not given)	7.08µM*	0.0%	7.08µM*
O=C(NC1CCCC1)C1CCCN1C(=O)Oc1ccccc1 (stereo not given)	-0.6%	0.1%	-5.1%
